Results on 16 compounds are retold here after PubChem BioAssay (EPA / NIEHS).

Experiment [1] has as its target Retinoic acid receptor RXR-alpha (Homo sapiens) (UniProt P19793). Kind of experiment: ATG_RXRa_TRANS: Attagene TRANS-FACTORIAL HepG2 Assay for human Retinoid X Receptor alpha (RXRa) (AID 2283012; active means hit-call score of the fitted dose curve at least 0.9, where 1 is the maximum). In short, it runs like this:
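TRANS format reporting activity of exogenous RXRa-Gal4 chimera in transiently transfected HepG2, 24 h exposure. Reporter transcripts quantified by RT-PCR with capillary electrophoresis, with gain of signal scored relative to DMSO.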

The target of experiment [2] is human Retinoid X Receptor beta (RXRb), RXRB (gene 6257) (UniProt P28702). Kind of experiment: ATG_RXRb_TRANS: Attagene TRANS-FACTORIAL HepG2 Assay for human Retinoid X Receptor beta (RXRb) (AID 2283013; active means hit-call score of the fitted dose curve at least 0.9, where 1 is the maximum). In outline:
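Readout is reporter transcript induction after 24 h dosing. It is measured by RT-PCR of total RNA followed by fluorescent capillary electrophoresis. HepG2 liver cells carry transfected multiple reporter units driven by an exogenous RXRb-Gal4 fusion; activity is relative to DMSO.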

Experiment [3] has as its target human Thyroid Receptor alpha (THRa1), THRA (gene 7067) (UniProt P10827). Kind of experiment: ATG_THRa1_TRANS: Attagene TRANS-FACTORIAL HepG2 Assay for human Thyroid Receptor alpha (THRa1) (AID 2283014; active means hit-call score of the fitted dose curve at least 0.9, where 1 is the maximum). In short, it runs like this: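 HepG2 cells transiently transfected with chimeric NR-Gal4 and GAL4-UAS reporter units, dosed 24 h. Reporter mRNA quantified by RT-PCR, fluorescent labeling, HpaI digestion and capillary electrophoresis; gain-of-signal fit versus DMSO.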

For experiment [4], the target named is human Vitamin D Receptor (VDR), VDR (gene 7421) (UniProt P11473). Kind of experiment: ATG_VDR_TRANS: Attagene TRANS-FACTORIAL HepG2 Assay for human Vitamin D Receptor (VDR) (AID 2283022; active means hit-call score of the fitted dose curve at least 0.9, where 1 is the maximum). In outline: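 HepG2 cells were transiently transfected with GAL4-UAS reporter units and a chimeric VDR-Gal4 construct, then dosed for 24 hours. Reporter mRNA was quantified by RT-PCR, fluorescent labeling, HpaI digestion and capillary electrophoresis; gain of signal analysed vs DMSO.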
Chain of human Vitamin D Receptor (VDR), VDR (gene 7421) (P11473 whole entry, looked up, the tested form may be a part): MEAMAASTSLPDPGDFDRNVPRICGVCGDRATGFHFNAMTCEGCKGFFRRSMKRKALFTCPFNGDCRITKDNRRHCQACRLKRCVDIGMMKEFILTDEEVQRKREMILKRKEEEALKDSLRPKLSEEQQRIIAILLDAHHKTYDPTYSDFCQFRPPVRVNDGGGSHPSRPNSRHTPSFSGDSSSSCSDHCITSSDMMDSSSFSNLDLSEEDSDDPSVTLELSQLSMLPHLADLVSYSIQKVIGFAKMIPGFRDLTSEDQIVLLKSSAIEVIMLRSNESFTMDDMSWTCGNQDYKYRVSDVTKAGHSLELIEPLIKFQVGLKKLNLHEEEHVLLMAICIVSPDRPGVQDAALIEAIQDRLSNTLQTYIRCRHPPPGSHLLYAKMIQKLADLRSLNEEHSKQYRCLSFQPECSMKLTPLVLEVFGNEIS

Read-out in experiment [5]: E-selectin (Homo sapiens) (UniProt P16581)
Kind of experiment: BSK_3C_Eselectin: BioMAP Diversity Plus: 3C Assay for Eselectin Biomarker Activity (AID 2283015).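 Further: cell surface E-selectin protein quantified by ELISA 24 h after dosing.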 Conditions: primary human endothelial cells (HUVEC); actives raise or lower the signal. In short, it runs like this:
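Primary human umbilical vein endothelial cells (3C system), read 24 h after compound addition; E-selectin measured by ELISA. Bidirectional curve fitting against DMSO baseline; cytotoxicity by parallel SRB total-protein staining.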

Read-out in experiment [6]: Interleukin-1 alpha (IL1a), IL1A (gene 3552)
Kind of experiment: BSK_BE3C_IL1a: BioMAP Diversity Plus: BE3C Assay for Interleukin-1 alpha (IL1a) Biomarker Activity (AID 2283016). The following applies: primary human bronchial epithelial cells; actives raise or lower the signal. In short, it runs like this: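 IL-1a measured by ELISA after 24 h treatment of human primary bronchial epithelial cells, with gain or loss of signal fitted versus DMSO. Parallel cultures stained with SRB gauge overt cytotoxicity.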

Read-out in experiment [7]: Monocyte Chemoattractant Protein-1 (MCP1), CCL2 (gene 6347)
Kind of experiment: BSK_3C_MCP1: BioMAP Diversity Plus: 3C Assay for Monocyte Chemoattractant Protein-1 (MCP1) Biomarker Activity (AID 2283017). Conditions: primary human endothelial cells (HUVEC); actives raise or lower the signal. In short, it runs like this: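 Human umbilical vein endothelial cells (3C system) exposed to chemicals for 24 h; MCP-1 quantified by ELISA against the DMSO baseline with bidirectional fitting, and parallel SRB staining used to assess cytotoxicity.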

Read-out in experiment [8]: Monocyte Chemoattractant Protein-1 (MCP1), CCL2 (gene 6347)
Kind of experiment: BSK_4H_MCP1: BioMAP Diversity Plus: 4H Assay for Monocyte Chemoattractant Protein-1 (MCP1) Biomarker Activity (AID 2283018). The following applies: primary human endothelial cells (HUVEC); actives raise or lower the signal. In outline:
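ELISA of MCP-1 (CCL2) 24 h after chemical dosing of HUVEC in the BioMAP 4H system. Gain or loss versus DMSO fitted; parallel SRB staining (560 nm) tracked overt cytotoxicity.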

Read-out in experiment [9]: Human Leukocyte Antigen - DR isotype (HLADR), HLA-DRA (gene 3122)
Kind of experiment: BSK_3C_HLADR: BioMAP Diversity Plus: 3C Assay for Human Leukocyte Antigen - DR isotype (HLADR) Biomarker Activity (AID 2283019).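 Further: ELISA of cell-surface HLA-DR on HUVEC 24 h after dosing.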 The following applies: primary human endothelial cells (HUVEC); actives raise or lower the signal. In short, it runs like this:
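HUVEC monoculture, HLA-DR measured by ELISA 24 h after chemical dosing. Fitted bidirectionally against DMSO baseline; parallel SRB staining assessed cytotoxicity, with 3C proliferation read by SRB at 48 h.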

Read-out in experiment [10]: Interleukin-8 (IL8), CXCL8 (gene 3576)
Kind of experiment: BSK_3C_IL8: BioMAP Diversity Plus: 3C Assay for Interleukin-8 (IL8) Biomarker Activity (AID 2283020). The following applies: primary human endothelial cells (HUVEC); actives raise or lower the signal. In outline: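 IL-8 was measured by ELISA in HUVEC cultures 24 h after chemical dosing, with gain or loss of signal fitted relative to DMSO. Parallel SRB total-protein staining tracked overt cytotoxicity.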

A short description of experiment [11]: BSK_3C_SRB: Viability Assessment in the BioMAP Diversity Plus: 3C Assay (AID 2283023).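 Further: fitted both ways against DMSO so a hit may be signal rise or drop.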 The following applies: primary human endothelial cells (HUVEC). In outline: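 Human umbilical vein endothelial cells in the 3C system, treated 24 h. Total protein measured by 0.1% sulforhodamine B staining after 10% TCA fixation, read at 560 nm; bidirectional fit versus DMSO.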

Read-out in experiment [12]: Matrix Metallopeptidase 1 (MMP1), MMP1 (gene 4312)
Kind of experiment: BSK_BE3C_MMP1: BioMAP Diversity Plus: BE3C Assay for Matrix Metallopeptidase 1 (MMP1) Biomarker Activity (AID 2283024). The following applies: primary human bronchial epithelial cells; actives raise or lower the signal. In short, it runs like this: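 ELISA measurement of MMP-1 after 24 h compound exposure of primary human bronchial epithelial cells. Changes in either direction fitted relative to DMSO; parallel SRB staining checked overt cytotoxicity.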

Read-out in experiment [13]: Pselectin, SELP (gene 6403)
Kind of experiment: BSK_4H_Pselectin: BioMAP Diversity Plus: 4H Assay for Pselectin Biomarker Activity (AID 2283026). Conditions: primary human endothelial cells (HUVEC); actives raise or lower the signal. In short, it runs like this:
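ELISA of surface P-selectin on HUVEC, 24 h after dosing, with parallel SRB staining (0.1% after 10% TCA fixation, 560 nm) for overt cytotoxicity. Activity fitted in both directions relative to DMSO.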

Experiment [14] is described as follows: BSK_4H_SRB: Viability Assessment in the BioMAP Diversity Plus: 4H Assay (AID 2283027).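 Further: cells exposed to compound for 24 h before staining.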 The following applies: primary human endothelial cells (HUVEC). In outline:
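HUVEC, 24 h post-dose; 10% TCA fix, 0.1% SRB stain, A560 nm. Total protein = overt cytotoxicity, parallel to biomarker read. Bidirectional fit vs DMSO baseline.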

Experiment [15] in a line: BSK_BE3C_SRB: Viability Assessment in the BioMAP Diversity Plus: BE3C Assay (AID 2283028). The following applies: primary human bronchial epithelial cells. In outline:
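Human bronchial epithelial primary cells in confluent culture, 24 h after chemical dosing; total protein by 0.1% SRB staining after 10% TCA fixation, read at 560 nm. Bidirectional fitting versus DMSO baseline.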

Read-out in experiment [16]: Thrombomodulin, THBD (gene 7056)
Kind of experiment: BSK_3C_Thrombomodulin: BioMAP Diversity Plus: 3C Assay for Thrombomodulin Biomarker Activity (AID 2283029). The following applies: primary human endothelial cells (HUVEC); actives raise or lower the signal. In outline: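 ELISA measurement of thrombomodulin on HUVEC surface 24 h after chemical dosing; activity fitted in both directions relative to DMSO vehicle.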

Read-out in experiment [17]: Urokinase-type plasminogen activator receptor (uPAR), PLAUR (gene 5329)
Kind of experiment: BSK_4H_uPAR: BioMAP Diversity Plus: 4H Assay for Urokinase-type plasminogen activator receptor (uPAR) Biomarker Activity (AID 2283030). The following applies: primary human endothelial cells (HUVEC); actives raise or lower the signal. In short, it runs like this:
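Human umbilical vein endothelial cells in the 4H system, 24 h after chemical dosing. Cell-surface uPAR measured by ELISA, fitted in both directions versus DMSO; cytotoxicity checked by SRB total protein in parallel cultures.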

Read-out in experiment [18]: Monokine induced gamma interferon (MIG), CXCL9 (gene 4283)
Kind of experiment: BSK_3C_MIG: BioMAP Diversity Plus: 3C Assay for Monokine induced gamma interferon (MIG) Biomarker Activity (AID 2283021). The following applies: primary human endothelial cells (HUVEC); actives raise or lower the signal. In outline: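 ELISA measurement of MIG in human umbilical vein endothelial cells 24 h after treatment. Cytotoxicity tracked by SRB staining in parallel cultures; gain or loss of signal fitted relative to DMSO.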

Where “and” joins values, the source holds several entries; their conditions need not be identical. Identical values can stand only once. Records with an inconclusive call do not appear. Where a structure was tested more than once in an assay, its records may differ in their call. Calls of active or inactive are those of the source. How the source made its calls, unless noted: active means hit-call score of the fitted dose curve at least 0.9, where 1 is the maximum; inactive means score below 0.9.

Chain of E-selectin (Homo sapiens) (P16581 whole entry, looked up): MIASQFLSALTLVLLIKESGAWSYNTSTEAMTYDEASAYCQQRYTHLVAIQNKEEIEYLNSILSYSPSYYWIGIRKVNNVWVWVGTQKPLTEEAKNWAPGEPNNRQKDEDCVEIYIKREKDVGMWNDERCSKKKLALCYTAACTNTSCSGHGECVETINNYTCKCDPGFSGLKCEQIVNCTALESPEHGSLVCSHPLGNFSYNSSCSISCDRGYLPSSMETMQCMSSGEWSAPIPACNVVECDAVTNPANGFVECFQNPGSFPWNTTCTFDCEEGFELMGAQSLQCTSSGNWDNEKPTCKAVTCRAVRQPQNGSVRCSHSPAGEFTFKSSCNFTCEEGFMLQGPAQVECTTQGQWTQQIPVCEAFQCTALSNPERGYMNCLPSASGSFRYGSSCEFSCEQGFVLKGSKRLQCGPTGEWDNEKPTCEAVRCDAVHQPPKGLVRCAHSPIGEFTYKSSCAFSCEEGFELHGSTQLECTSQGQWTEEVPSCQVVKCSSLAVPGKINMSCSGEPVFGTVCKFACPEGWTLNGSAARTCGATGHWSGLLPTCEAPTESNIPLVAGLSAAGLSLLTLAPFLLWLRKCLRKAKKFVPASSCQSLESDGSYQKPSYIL
Chain of human Retinoid X Receptor beta (RXRb), RXRB (gene 6257) (P28702 whole entry, looked up, the tested form may be a part): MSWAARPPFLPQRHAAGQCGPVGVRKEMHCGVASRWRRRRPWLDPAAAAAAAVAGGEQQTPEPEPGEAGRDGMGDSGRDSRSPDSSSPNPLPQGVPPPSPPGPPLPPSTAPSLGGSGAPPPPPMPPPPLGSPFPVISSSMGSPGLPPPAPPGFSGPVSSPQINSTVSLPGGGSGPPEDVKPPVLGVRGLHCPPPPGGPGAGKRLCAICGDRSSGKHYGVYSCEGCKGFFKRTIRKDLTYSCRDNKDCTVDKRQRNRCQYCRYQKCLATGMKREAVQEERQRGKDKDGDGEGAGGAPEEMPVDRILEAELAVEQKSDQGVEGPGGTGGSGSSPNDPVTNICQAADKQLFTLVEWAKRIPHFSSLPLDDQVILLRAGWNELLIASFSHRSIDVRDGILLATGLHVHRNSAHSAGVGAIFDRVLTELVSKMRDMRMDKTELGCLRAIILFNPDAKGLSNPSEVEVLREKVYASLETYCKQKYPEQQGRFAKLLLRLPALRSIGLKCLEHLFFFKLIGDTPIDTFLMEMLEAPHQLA
Chain of Retinoic acid receptor RXR-alpha (Homo sapiens) (P19793 whole entry, looked up, the tested form may be a part): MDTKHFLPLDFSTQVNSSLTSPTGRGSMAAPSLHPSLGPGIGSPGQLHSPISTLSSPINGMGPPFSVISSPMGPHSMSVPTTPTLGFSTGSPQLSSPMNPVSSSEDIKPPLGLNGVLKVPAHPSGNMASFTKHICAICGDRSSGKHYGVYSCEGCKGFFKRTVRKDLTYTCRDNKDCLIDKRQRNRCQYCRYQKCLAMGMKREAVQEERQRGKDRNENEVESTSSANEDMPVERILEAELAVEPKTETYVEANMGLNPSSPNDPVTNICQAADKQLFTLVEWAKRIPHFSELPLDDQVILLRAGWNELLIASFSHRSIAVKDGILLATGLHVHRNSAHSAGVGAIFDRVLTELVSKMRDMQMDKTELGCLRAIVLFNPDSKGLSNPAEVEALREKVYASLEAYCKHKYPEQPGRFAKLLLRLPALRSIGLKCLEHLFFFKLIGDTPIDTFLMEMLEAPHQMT
Chain of human Thyroid Receptor alpha (THRa1), THRA (gene 7067) (P10827 whole entry, looked up, the tested form may be a part): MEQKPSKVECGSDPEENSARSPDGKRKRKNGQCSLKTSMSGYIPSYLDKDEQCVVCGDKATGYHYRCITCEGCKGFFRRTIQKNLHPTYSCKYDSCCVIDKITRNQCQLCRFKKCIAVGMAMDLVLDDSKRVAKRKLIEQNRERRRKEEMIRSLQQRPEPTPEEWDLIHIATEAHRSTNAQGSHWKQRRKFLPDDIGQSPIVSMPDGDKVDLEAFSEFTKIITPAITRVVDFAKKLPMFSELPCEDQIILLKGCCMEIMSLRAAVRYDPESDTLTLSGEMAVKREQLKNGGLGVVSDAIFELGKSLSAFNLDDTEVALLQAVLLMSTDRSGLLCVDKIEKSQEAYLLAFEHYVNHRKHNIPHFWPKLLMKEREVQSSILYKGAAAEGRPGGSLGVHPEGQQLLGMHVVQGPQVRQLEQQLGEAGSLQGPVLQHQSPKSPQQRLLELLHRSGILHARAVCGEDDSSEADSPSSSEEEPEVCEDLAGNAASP

For `CCCCOC(=O)C(C)O` (centres undefined), the call in experiment [1], in [2], in experiment [3] and in [4] was inactive.
As for `CC(C)CC=C(C=O)c1ccccc1`, the call in [2] and in [4] was inactive.
`CCCCCCCC/C=C\CCCCCCCC(=O)OCC(O)CO` (centres undefined): the compound was classed as inactive in experiment [3] and in experiment [4].
`CCCCCCCCCCCCC[N+](C)(C)Cc1ccccc1`: the outcome in experiment [1], in experiment [2], in experiment [3] and in experiment [4] was inactive.
`CC1=CCC(=O)O1`: the compound was classed as inactive in [1], in [2] and in experiment [4].
On to `CCCCCCCCCCCCCC[P+](CCCC)(CCCC)CCCC`, for which the compound was classed as inactive in experiment [1], in [2] and in experiment [4].
Regarding `O=C(Cl)C(F)(F)C(F)(F)C(F)(F)C(F)(F)C(F)(F)C(F)(F)F`, the outcome in [1], in experiment [2], in experiment [5], in experiment [6], in [7] and in experiment [8] was inactive. The outcome in experiment [9], in [10], in experiment [4], in experiment [11], in experiment [12] and in experiment [13] was inactive. Moreover, the result in experiment [14], in [15], in experiment [16] and in experiment [17] was inactive. Moreover, the AC50 was 27 µM (active) in [10]; 29.3 µM (active) and 30 µM (active) in experiment [12].
In the case of `OCC(F)(F)C(F)(F)C(F)(F)C(F)(F)C(F)(F)C(F)(F)CO`, the compound was called inactive in experiment [1], in [5], in experiment [6], in experiment [7], in experiment [8] and in experiment [9]. Moreover, the outcome in experiment [10], in experiment [4], in experiment [11], in experiment [12], in [13] and in experiment [14] was inactive. Besides, the result in experiment [15], in [16] and in experiment [17] was inactive.
As for `CC(C)=CCCC(C)O` (centres undefined), the compound was classed as inactive in experiment [2] and in [4].
Regarding `Brc1nc2ccccc2s1`, the result in experiment [1], in experiment [5], in experiment [6], in [7], in experiment [8] and in [9] was inactive. Besides, the outcome in experiment [10], in experiment [4], in [11], in experiment [12], in experiment [13] and in experiment [14] was inactive. The outcome in experiment [16] and in experiment [17] was inactive.
On to `CCOC(=O)CCC(C)=O`, for which, in experiment [2], the outcome was inactive.
On to `CN(C(=O)C(F)(F)C(F)(F)C(F)(F)F)[Si](C)(C)C`, for which the call in experiment [1], in experiment [3], in experiment [5], in [6], in [7] and in experiment [8] was inactive. For the same compound, the outcome in experiment [9], in experiment [10], in [4], in experiment [11], in experiment [12] and in experiment [13] was inactive. The result in [14], in [16] and in [17] was inactive.
For the compound `CC1=CC2C3C=CC(C3)C2C1C` (centres undefined), the compound was classed as inactive in experiment [1], in [5], in experiment [6], in experiment [7], in experiment [8] and in experiment [9]. Also, the result in [10], in [4], in experiment [11], in experiment [12], in experiment [13] and in [14] was inactive. Moreover, the result in experiment [15], in experiment [16] and in [17] was inactive.
With `FC(F)(F)C(F)(F)C(F)(F)C(F)(F)C(F)(F)C(F)(F)C(F)(F)CCI`, the call in experiment [1], in [3], in [5], in experiment [6], in [7] and in experiment [8] was inactive. For the same compound, the outcome in [9], in experiment [10], in experiment [4], in experiment [11], in experiment [12] and in experiment [13] was inactive. Further, the result in experiment [14], in [15], in [16] and in [17] was inactive.
Regarding `CC(C)(C)c1cc(CCC(=O)NCCCCCCNC(=O)CCc2cc(C(C)(C)C)c(O)c(C(C)(C)C)c2)cc(C(C)(C)C)c1O`, the call in experiment [1], in [5], in [6], in [7], in experiment [8] and in experiment [9] was inactive. For the same compound, the result in experiment [10], in experiment [18], in [11], in experiment [12], in [13] and in experiment [14] was inactive. Further, the result in [16] and in experiment [17] was inactive.
On to `O=S(=O)(O)CCC(F)(F)C(F)(F)C(F)(F)C(F)(F)F`, for which the call in [3], in experiment [5], in experiment [6], in experiment [7], in experiment [8] and in experiment [9] was inactive. The outcome in [10], in [4], in experiment [11], in experiment [12], in [13] and in experiment [14] was inactive. For the same compound, the outcome in experiment [15], in experiment [16] and in experiment [17] was inactive. Further, the half-maximal activity concentration (AC50) in [10] is 30 µM (active).
